Among the data in PubChem BioAssay (Tox21) are Potency values, retold here.

A number with no mark means an inactive call. Inconclusive results are not listed. Calls of active or inactive are those of the source. Calls come from the whole dose curve; as a rule, active = well fitted curve in the direction sought with a large enough effect in the repeat runs; inconclusive = weak or mixed curves; inactive = no such curve, though single readings can be large; an effect the other way counts as inactive or inconclusive.

The nature of experiment [1]: A CellTox Green Cytotoxicity Assay to monitor cytotoxicity in HEK293 cells - 32 hour (AID 1224881). Note: nearly all actives have a fitted effect of over 40% in size. In outline: (§1)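 HEK293 cells premixed with CellTox Green dye were seeded at 600 cells/well and left 5 h at 37 C/5% CO2 before pin transfer of 23 nL compound in DMSO. Fluorescence from dye bound to dead-cell DNA was read during 40 h treatment.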
Experiment [2] can be described thus: A CellTox Green Cytotoxicity Assay to monitor cytotoxicity in HepG2 cells - 0 hour (AID 1224882). Note: nearly all actives have a fitted effect of over 35% in size. In outline:
(§2)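 HepG2 cells were seeded together with the CellTox Green dye at 600 cells/well, left 5 h at 37 C/5% CO2, then given compounds in DMSO. Fluorescence from dye bound to dead-cell DNA was read repeatedly over 40 h of treatment at 37 C.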

Experiment [3] can be described thus: A CellTox Green Cytotoxicity Assay to monitor cytotoxicity in HEK293 cells - 8 hour (AID 1224884). Note: nearly all actives have a fitted effect of over 35% in size. In outline: as §1
The nature of experiment [4]: qHTS RealTime-Glo MT Cell Viability Assay in HEK293 cells - 24 hour (AID 1224886). Note: nearly all actives have a fitted effect of over 50% in size. Note: potency is the fitted concentration of half-maximal effect. In outline:
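Tox21 10K qHTS, HEK293, 600 cells/well, RealTime-Glo reagent co-dispensed with cells; 5 h preincubation, compound by pintool, 37 C, luminescence at 0–40 h.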

Experiment [5] can be described thus: qHTS RealTime-Glo MT Cell Viability Assay in HEK293 cells - 8 hour (AID 1224887). Note: top concentration of the series differs between compounds; nearly all actives have a fitted effect of over 50% in size. In outline: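 HEK293 cells mixed with RealTime-Glo reagents (NanoLuc plus cell-permeant prosubstrate) at 600 cells/well, preincubated 5 h at 37 C/5% CO2, then given 23 nL compound in DMSO. Nonlytic luminescence from viable cells was read at 0, 8, 16, 24, 32 and 40 h.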
Experiment [6] in a line: A CellTox Green Cytotoxicity Assay to monitor cytotoxicity in HEK293 cells - 16 hour (AID 1224888). Note: nearly all actives have a fitted effect of over 35% in size. A digest of the protocol:
as §1

A short description of experiment [7]: qHTS RealTime-Glo MT Cell Viability Assay in HepG2 cells - 0 hour (AID 1224889). Note: nearly all actives have a fitted effect of over 50% in size. Note: potency is the fitted concentration of half-maximal effect. A digest of the protocol: (§3)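 Cells + NanoLuc/prosubstrate dispensed (600 cells/well) → 5 h at 37 C/5% CO2 → compounds in DMSO transferred → 40 h incubation at 37 C, luminescence read at 0, 8, 16, 24, 32, 40 h.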
Experiment [8] can be described thus: A CellTox Green Cytotoxicity Assay to monitor cytotoxicity in HepG2 cells - 8 hour (AID 1224890). Note: nearly all actives have a fitted effect of over 45% in size. In outline:
as §2

Experiment [9] in a line: A CellTox Green Cytotoxicity Assay to monitor cytotoxicity in HepG2 cells - 32 hour (AID 1224883). Note: nearly all actives have a fitted effect of over 50% in size. A digest of the protocol:
as §2

The nature of experiment [10]: qHTS RealTime-Glo MT Cell Viability Assay in HepG2 cells - 16 hour (AID 1224885). Note: nearly all actives have a fitted effect of over 50% in size. In outline: as §3

For the compound `Nc1nnc(-c2ccc([N+](=O)[O-])o2)o1`, the Potency result in experiment [1], in experiment [2], in [3], in experiment [4], in experiment [5] and in experiment [6] was “inactive” each time. Also, the Potency entry in experiment [7] and in experiment [8] was “inactive” each time.
Take `Nc1cccc2c1CN(C1CCC(=O)NC1=O)C2=O` (centres undefined): the Potency entry in experiment [1], in [9], in [3], in experiment [10], in experiment [4] and in experiment [5] was “inactive” in each case. For the same compound, the Potency entry in experiment [6], in experiment [7] and in experiment [8] was “inactive” throughout.
With `O=C1c2ccccc2C(=O)C1c1nc2ccccc2c(Br)c1O`, the Potency result in [1], in experiment [2], in [10], in experiment [4], in experiment [6] and in experiment [7] was “inactive” throughout.
On to `CC(C)=CCC/C(C)=C/CC/C(C)=C/CCC(=O)OC/C=C(\C)CCC=C(C)C`, for which the Potency entry in experiment [1], in experiment [9], in [3], in experiment [10], in [4] and in experiment [5] was “inactive” throughout. The Potency result in experiment [6], in experiment [7] and in experiment [8] was “inactive” each time.
For `CCOC(=O)c1ccccc1C(=C1C=C(Br)C(=O)C(Br)=C1)c1cc(Br)c(O)c(Br)c1`, the Potency result in experiment [1], in [9], in experiment [3], in [10], in experiment [5] and in experiment [6] was “inactive” in each case. Also, in experiment [8], the Potency result is “inactive”.
As to `CCOC(=O)c1ccc(OCCN2C[C@H](O)[C@@H](O)[C@H](O)[C@H]2CO)cc1`, the Potency result in [1], in [9], in experiment [3], in experiment [10], in [4] and in [6] was “inactive” throughout. Moreover, the Potency result in experiment [7] and in [8] was “inactive” in each case.
Turning to `Cc1ccc(Cl)c(Nc2ccccc2C(=O)O)c1Cl`, the Potency result in [1], in [9], in [3], in experiment [10], in [4] and in experiment [5] was “inactive” in each case. Further, the Potency result in experiment [6], in [7] and in experiment [8] was “inactive” in each case.
For `CCOC(C)=O`, the Potency result in experiment [1], in [9], in experiment [3], in [10], in experiment [4] and in experiment [5] was “inactive” each time. Moreover, the Potency result in experiment [6] and in experiment [8] was “inactive” in each case.
In the case of `CC/C=C1/OC(=O)c2ccccc21`, the Potency result in experiment [1], in [9], in [3], in experiment [10], in experiment [4] and in [5] was “inactive” throughout. Besides, the Potency entry in [6], in experiment [7] and in [8] was “inactive” throughout.
Turning to `CCC(C)(C)OC`, the Potency entry in [1], in [9], in experiment [3], in experiment [10], in experiment [4] and in experiment [5] was “inactive” each time. The Potency result in experiment [6], in [7] and in experiment [8] was “inactive” in each case.
As for `C1C[C@@H]2[C@H]3CC[C@H](C3)[C@@H]2C1`, the Potency entry in [1], in [9], in experiment [3], in [10], in experiment [4] and in [5] was “inactive” each time. For the same compound, the Potency result in experiment [6] and in [8] was “inactive” each time.
Regarding `CC(=O)OCC(=O)NCCCOc1cccc(CN2CCCCC2)c1`, the Potency result in experiment [1], in experiment [9], in experiment [3], in experiment [10], in experiment [4] and in experiment [5] was “inactive” in each case. The Potency entry in experiment [6], in experiment [7] and in experiment [8] was “inactive” each time.
In the case of `O=C(O)c1ccc(OCCCOc2ccc(C(=O)O)cc2)cc1`, the Potency result in experiment [1], in experiment [9], in experiment [3], in experiment [10], in experiment [4] and in [6] was “inactive” in each case. Also, the Potency result in experiment [7] and in experiment [8] was “inactive” each time.
Consider `CC(C)C(O)(c1ccc(OC(F)(F)F)cc1)c1cncnc1` (centres undefined), for which the Potency result in experiment [1], in experiment [9], in [3], in experiment [10], in experiment [5] and in experiment [6] was “inactive” throughout. Further, the Potency result in [7] and in experiment [8] was “inactive” throughout.
Regarding `CCOC(=O)c1ccc(O)c(O)c1`, the Potency result in experiment [1], in [9], in experiment [3], in experiment [10], in experiment [4] and in [5] was “inactive” in each case. In addition, the Potency entry in experiment [6] and in [7] was “inactive” each time.
Take `CCOc1ccccc1O[C@H](c1ccccc1)[C@H]1CNCCO1`: the Potency entry in experiment [1], in experiment [2], in experiment [3], in experiment [10], in [4] and in [6] was “inactive” throughout. The Potency result in [8] was “inactive”.
`CCOC(=O)/C=C/C(=O)OCC`: the Potency result in [1], in experiment [9], in [3], in experiment [10], in [4] and in experiment [5] was “inactive” in each case. For the same compound, the Potency result in experiment [6], in experiment [7] and in experiment [8] was “inactive” throughout.
Regarding `CC[C@]1(O)C[C@H]2CN(CCc3c([nH]c4ccccc34)[C@@](C(=O)OC)(c3cc4c(cc3OC)N(C=O)[C@H]3[C@@](O)(C(=O)OC)[C@H](OC(C)=O)[C@]5(CC)C=CCN6CC[C@]43[C@@H]65)C2)C1`, the Potency entry in [1], in experiment [2], in experiment [3], in experiment [10], in experiment [5] and in experiment [6] was “inactive” each time. The Potency entry in experiment [7] and in experiment [8] was “inactive” throughout.
With `CC1=Nc2ccc3ccccc3c2C1(C)C`, the Potency entry in experiment [1], in [2], in experiment [10], in [6], in experiment [7] and in experiment [8] was “inactive” in each case.
As for `CCOC(=O)c1ccc(C#Cc2ccc3c(c2)C(C)(C)CCS3)nc1`, the Potency entry in [1], in experiment [2], in [3], in experiment [10], in [6] and in experiment [8] was “inactive” throughout.
With `CS(=O)(=O)c1ccc(-c2cn3ccccc3n2)cc1`, the Potency entry in experiment [1], in experiment [2], in experiment [3], in [6], in [7] and in [8] was “inactive” each time.
For `CC(C)(C)C(=O)C(=O)O`, the Potency result in experiment [1], in [2], in [3], in [10], in experiment [4] and in experiment [5] was “inactive” each time. The Potency entry in experiment [7] and in [8] was “inactive” in each case.
`CCc1ccccc1`: the Potency result in experiment [1], in [9], in experiment [3], in experiment [10], in [4] and in experiment [5] was “inactive” each time. Also, the Potency entry in experiment [6], in experiment [7] and in [8] was “inactive” each time.
Regarding `CC1=C(Br)C(=O)C(Br)=C/C1=C(/c1ccccc1S(=O)(=O)O)c1cc(Br)c(O)c(Br)c1C`, the Potency result in experiment [1], in [9], in [3], in [10], in experiment [4] and in experiment [5] was “inactive” in each case. The Potency result in experiment [6] and in [8] was “inactive” throughout. In experiment [7], the Potency was 16.7 µM (active).
`O=C1Cc2ccccc2N1c1c(Cl)cccc1Cl`: the Potency result in experiment [1], in [2], in [3], in [10], in experiment [6] and in experiment [7] was “inactive” each time. The Potency result in [8] was “inactive”. In [4], the Potency is 38.9 µM (active).
